Data published in ChEMBL document CHEMBL3988442, “University of Dundee, Small-Polar-MMV Screening Library” (2021).

Experiments:
[1] = molecular target: T1, Aspartate--tRNA(Asp/Asn) ligase (Mycobacterium tuberculosis (strain ATCC 25618 / H37Rv)) (UniProt P9WFW3); assay: Assay for Asp RNA synthetase-1 from Mycobacterium tuberculosis; format: functional; set-up: scale not given: direction of the effect not stated beside the values; conditions: 30 µM; further: in the data most compounds retested in dose-response had high values
T1 sequence (whole entry): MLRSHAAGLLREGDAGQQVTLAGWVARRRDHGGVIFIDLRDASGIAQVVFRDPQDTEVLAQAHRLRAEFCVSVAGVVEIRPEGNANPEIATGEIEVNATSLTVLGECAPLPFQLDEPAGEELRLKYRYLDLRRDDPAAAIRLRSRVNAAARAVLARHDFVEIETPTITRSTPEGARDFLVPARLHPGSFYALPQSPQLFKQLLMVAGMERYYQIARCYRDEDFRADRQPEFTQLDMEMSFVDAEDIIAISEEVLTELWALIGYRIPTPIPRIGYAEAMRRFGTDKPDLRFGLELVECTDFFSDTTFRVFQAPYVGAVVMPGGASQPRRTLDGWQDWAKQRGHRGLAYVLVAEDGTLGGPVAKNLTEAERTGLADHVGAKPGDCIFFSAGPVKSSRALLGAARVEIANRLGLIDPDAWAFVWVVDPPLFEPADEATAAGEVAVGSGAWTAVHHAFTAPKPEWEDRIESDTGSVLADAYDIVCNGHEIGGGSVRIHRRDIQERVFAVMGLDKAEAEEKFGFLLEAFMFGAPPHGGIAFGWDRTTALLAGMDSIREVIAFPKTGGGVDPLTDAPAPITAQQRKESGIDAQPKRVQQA

[2] = molecular target: Shiga toxin 2 (Escherichia coli O157:H7) (UniProt P09385+P09386); assay: E. coli 0.157:H7 Shiga Toxin SOP - stx2 screening assay; format: functional; set-up: scale not given: direction of the effect not stated beside the values; conditions: 30 µM

Structure (SMILES) | Percent Effect [1] | Percent Effect [2]
Cc1nccc(-c2cccc(NCC(=O)N3CCCCCCC3)c2)n1 | 1.07% | 18.8%
CC(C)CNC(=O)CN1C=Nc2ccccc2S1(=O)=O | 5.2% | 32.2%
CCCn1c(C)cc(C(=O)CN2C(=O)c3ccccc3CS2(=O)=O)c1C | 0.257% | -23.8%
Fc1ccc(-c2nnc(CN3CCCC3Cn3cncn3)o2)cc1 (configuration not stated) | -1.49% | -12.6%
Cc1cc(C)n(CC2CN(Cc3nc(-c4ccoc4)no3)CCO2)n1 (configuration not stated) | 5.71% | 28.8%
Cc1ncccc1OC1(C(=O)NCCNc2ccccc2)CCNCC1 | -0.792% | 6.67%
COc1cccc(CNCc2c(C(C)C)nn(C)c2N(C)C)c1OC | -3.61% | 31.1%
COC(=O)C(NC(=O)C(C)C)c1cc(F)ccc1F (configuration not stated) | -0.455% | 15.2%
Cc1cccc(N2CC[C@@H]3CN(C(=O)c4ccco4)CCO[C@@H]3C2)n1 | -0.221% | 1.6%
CC(C)c1ncncc1C(=O)N1CCCN(Cc2cccs2)CC1 | -3.79% | 6.52%
Cc1nn(-c2ccccc2)cc1C(=O)N1CCCC(n2cccn2)C1 (configuration not stated) | -5.22% | -27.4%
Cc1noc2ncc(C(=O)N3CCCC3c3cnn(C)c3)cc12 (configuration not stated) | 3.4% | -3.42%
COc1ccc(NC(=O)N2CCCC2c2ccco2)cc1OC (configuration not stated) | 1.24% | -11.9%
Cc1ccc(N2CCCC(NCC(=O)Nc3cc(C)no3)C2)nn1 (configuration not stated) | -0.917% | -55.3%
Cc1cc(NC(=O)CN2CCc3cnc(C)nc3C2)on1 | -1.18% | -34.7%
O=C(Nc1cccnc1)[C@H]1C[C@@H]2CCN(c3nncs3)C[C@H]2O1 | -3.84% | -14%
CN(C(=O)Cn1nc(-c2ccc(F)cc2)oc1=O)C1CCS(=O)(=O)C1 (configuration not stated) | 4.6% | -7.66%
c1cnn(CC2CN(Cc3ccc(-n4ccnc4)cc3)CCO2)c1 (configuration not stated) | -1.11% | -7.92%
CCN1C(=O)CCCC12CCCN(C(=O)c1conc1C)C2 (configuration not stated) | -4.46% | 1.9%
CCc1ccc(C(=O)N2CCC(c3nncn3CC)CC2)cc1 | -2.16% | 7.54%
O=C1CC[C@H]2CN(Cc3ccc(Cl)s3)CC[C@H]2N1CCc1c[nH]cn1 | 0.912% | -115%
CNc1cc(C2CCCN2Cc2ccccc2C(=O)O)ccn1 (configuration not stated) | -0.938% | -8.27%
O=C(NCCN1CCCc2ccccc21)c1scnc1Cl | -4.16% | 0.202%

Structure (SMILES) | Percent Effect [1] | Percent Effect [2]
CN1CCN(C(=O)[C@@H]2CCO[C@@H]3CCN(c4ncccn4)C[C@@H]32)CC1 | 5.45% | -16.6%
COc1ccc(CNCc2ccnc(N3CCCCC3)c2)cc1OC | -2.15% | -57.5%
CCN1CCn2c(C)cnc2C12CCN(C(=O)CC(C)C)CC2 | 1.31% | -0.923%
Cc1nnc(N2C[C@H](C(=O)NCC3CC3)[C@@H]3CCO[C@@H]3C2)s1 | -0.219% | -6.05%
Cc1cnn(C2CN(CC(=O)NCCc3ccccc3)C2)c1 | -1.74% | 32.1%
CCn1cc2c(n1)CN(CC1CC1)CC2COCC1CC1 (configuration not stated) | -2.72% | -2.1%
O=C1NC2(CCN(C(=O)c3ccccc3)CC2)CC1c1cccnc1 (configuration not stated) | -4.95% | -5.71%
CN1CC[C@H](c2ccccc2)[C@@H]2[C@H]1CCCCN2C(=O)c1cnccn1 | -3.68% | 3.52%
O=C(CN1CCCCCCC1=O)NCc1ccccn1 | -0.137% | -35.3%
Cc1nc(C)c(CC(=O)Nc2ncc(C)s2)c(=O)[nH]1 | -3.61% | 30.1%
O=C(CN1CCCCC1Cn1cncn1)NCCc1ccc(F)cc1 (configuration not stated) | 3.25% | -5.15%
COCCN(Cc1ccc(F)cc1Cl)C(=O)c1ccc(=O)[nH]n1 | -1.92% | 2.84%
COCCN1C[C@@H](C)[C@@]2(COCCN(C(=O)c3cnc(C)cn3)C2)C1 | -1.78% | -19.1%
CNc1nc(C)c(C(=O)N2CCCCC2CN2CCCCCC2)s1 (configuration not stated) | 1.75% | 1.34%
Nc1cc(CCC2CN(Cc3ccc(C(=O)O)cc3)CCO2)ccn1 (configuration not stated) | 2.72% | 55.2%
Cc1ccc(CN2CC(C(=O)Nc3ccccc3)C3(CCOCC3)C2)s1 (configuration not stated) | 8.04% | -1.18%
CC1CN(C(=O)CN(Cc2ccco2)C2CC2)CCO1 (configuration not stated) | 3.17% | 18.9%
CC(O)(CN1CCC2(CC1)OCCO2)c1cccc(C(F)(F)F)c1 (configuration not stated) | 1.23% | -7.35%
CC(NC(=O)NCCOc1ccc(F)c(F)c1)c1nncn1C (configuration not stated) | -4.5% | 27.5%
CCC1c2ccsc2CCN1C(=O)NCCNc1ncccn1 (configuration not stated) | -3.52% | 10.9%
CCOc1cc(C)ccc1NC(=O)N(C)Cc1cnn(C)c1 | 4.37% | 24%
CN(Cc1nccn1CC(F)(F)F)C(=O)c1cccc(C#N)c1 | 1.68% | -1.08%
Cc1cccc(N2Cc3nc(=O)[nH]n3C2=O)c1 | -3.43% | -54.1%
